For experiment [1], the target named is Aryl hydrocarbon receptor (Homo sapiens) (UniProt P35869). In words: qHTS assay to identify small molecule that activate the aryl hydrocarbon receptor (AhR) signaling pathway (AID 743085).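 Further: HG2L7.5c1 human HepG2 liver cells with stably integrated DRE-driven firefly reporter; series mostly up to about 70 µM; nearly all actives have a fitted effect of over 15% in size.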 The essentials:
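AhR agonist activity is inferred from enhanced light output of a DRE-controlled firefly luciferase reporter in HepG2 cells, measured with ONE-Glo following 24 h treatment at 37C.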
On the technique in general: Quantitative high-throughput screening tests each substance at several concentrations.

Experiment [2] in a line: qHTS assay to identify small molecule that activate the aryl hydrocarbon receptor (AhR) signaling pathway - cell viability counter screen (AID 743086).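 Further: HepG2 liver cells carrying the AhR DRE luciferase reporter; series mostly up to about 70 µM; nearly all actives have a fitted effect of over 45% in size.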 In a few lines: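 HepG2-AhR-luc (HG2L7.5c1) cells, 4000/well, treated 24 h at 37 C with compound; viability measured as CellTiter-Fluor fluorescence after 30 min in the same wells as the luciferase read.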
For experiment [3], the target named is Peroxisome proliferator-activated receptor gamma (Homo sapiens) (UniProt P37231). In words: qHTS assay to identify small molecule agonists of the peroxisome proliferator-activated receptor gamma (PPARg) signaling pathway (AID 743094; active means well fitted activation curve with a large enough effect in the signal ratio in the repeat runs, not every such curve was filed as active; the % refers to the signal ratio). The essentials: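 Beta-lactamase FRET fluorescence was the read-out after a 1 h room-temperature substrate step, following 17 h compound treatment at 37C of HEK293H cells expressing a UAS-driven bla reporter responsive to PPARg.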

For experiment [4] the target is unchanged. Put plainly: qHTS assay to identify small molecule antagonists of the peroxisome proliferator-activated receptor gamma (PPARg) signaling pathway (AID 743191; calls by dose curve; further: series mostly up to about 63 µM; nearly all actives have a fitted effect of over 30% in size). In a few lines: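 GeneBLAzer PPARg UAS-bla HEK293H cells, 5 h post-plating, exposed to compounds 17 h at 37C. LiveBLAzer B/G FRET substrate added for 1 h at room temperature; beta-lactamase reporter read by fluorescence intensity.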

Experiment [5] can be described thus: qHTS assay to identify small molecule antagonists of the peroxisome proliferator-activated receptor gamma (PPARg) signaling pathway - cell viability counter screen (AID 743194). Further: nearly all actives have a fitted effect of over 55% in size. The essentials: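 Cytotoxicity counter screen in PPARg-bla HEK293H cells, same wells as reporter assay. Compounds plus 50 nM rosiglitazone (final) for 17 h at 37 C, then viability read by CellTiter-Glo luminescence.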

A short description of experiment [6]: qHTS assay for small molecule agonists of the antioxidant response element (ARE) signaling pathway (AID 743202; active means well fitted activation curve with a large enough effect in the signal ratio in the repeat runs, not every such curve was filed as active; the % refers to the signal ratio; further: potency means the concentration at half of the fitted maximal effect). In a few lines:
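ARE-bla HepG2 cells (beta-lactamase reporter under the antioxidant response element), plated 5 hours, then exposed to compounds 16 hours at 37 C. LiveBLAzer B/G FRET substrate added for 2 hours at room temperature; fluorescence intensity read.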

Experiment [7] can be described thus: qHTS assay for small molecule agonists of the antioxidant response element (ARE) signaling pathway - cell viability counter screen (AID 743203; calls by dose curve; further: nearly all actives have a fitted effect of over 55% in size). In a few lines:
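HepG2 cells carrying ARE-driven beta-lactamase; 2,000 cells/well; 5 hrs plating; compound pinned from DMSO; 16 hrs 37C/5% CO2; CellTiter-Glo added; 30 min RT; luminescence.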

Experiment [8] in a line: qHTS assay for small molecule activators of the heat shock response signaling pathway - cell viability counter screen (AID 743209). Further: nearly all actives have a fitted effect of over 50% in size. The essentials: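 Luminescence from CellTiter-Glo, added after the beta-lactamase FRET read, gave the viability signal. Cells were HSE-bla HeLa treated with DMSO-dissolved compounds for 5 h at 37 C following overnight plating.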
Experiment [9] can be described thus: qHTS assay for small molecule activators of the heat shock response signaling pathway (AID 743210; active means well fitted activation curve with a large enough effect in the signal ratio in the repeat runs, with a control signal flat, not every such curve was filed as active; the % refers to the signal ratio; further: series mostly up to about 63 µM). In a few lines: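 HSE-bla HeLa cells (beta-lactamase reporter under heat shock response elements), plated overnight, then exposed to compounds 5 h at 37 C; LiveBLAzer B/G FRET substrate added, 2.5 h at room temperature, fluorescence intensity read.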
Experiment [10] is described as follows: qHTS assay to identify small molecule agonists of the peroxisome proliferator-activated receptor delta (PPARd) signaling pathway - cell viability counter screen (AID 743211). Further: nearly all actives have a fitted effect of over 55% in size. The essentials:
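qHTS cell viability: PPARd-bla HEK293H; 17 h cpd, 37C; CellTiter-Glo, luminescence at 30 min RT.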

Records with an inconclusive call do not appear. Unmarked numbers belong to inactive results. Calls of active or inactive are those of the source. Unless noted, the call rests on the fitted dose curve; in most records, active means well fitted curve in the direction sought with a large enough effect in the repeat runs; inconclusive means weak or mixed curves; inactive means no such curve, though single readings can be large; an effect the other way counts as inactive or inconclusive. Non-standard residues stand in square brackets, D forms with d. Residues, ends and D or L forms follow the SMILES beside them. *: point of attachment. Sta = CC(C)C[C@H](N)[C@@H](O)CC(=O)O; Isovaleryl = CC(C)CC(=O)*
On the % scale 0 is the no-effect control and ±100 the full control effect.

Aryl hydrocarbon receptor (Homo sapiens), sequence (P35869 whole entry, looked up): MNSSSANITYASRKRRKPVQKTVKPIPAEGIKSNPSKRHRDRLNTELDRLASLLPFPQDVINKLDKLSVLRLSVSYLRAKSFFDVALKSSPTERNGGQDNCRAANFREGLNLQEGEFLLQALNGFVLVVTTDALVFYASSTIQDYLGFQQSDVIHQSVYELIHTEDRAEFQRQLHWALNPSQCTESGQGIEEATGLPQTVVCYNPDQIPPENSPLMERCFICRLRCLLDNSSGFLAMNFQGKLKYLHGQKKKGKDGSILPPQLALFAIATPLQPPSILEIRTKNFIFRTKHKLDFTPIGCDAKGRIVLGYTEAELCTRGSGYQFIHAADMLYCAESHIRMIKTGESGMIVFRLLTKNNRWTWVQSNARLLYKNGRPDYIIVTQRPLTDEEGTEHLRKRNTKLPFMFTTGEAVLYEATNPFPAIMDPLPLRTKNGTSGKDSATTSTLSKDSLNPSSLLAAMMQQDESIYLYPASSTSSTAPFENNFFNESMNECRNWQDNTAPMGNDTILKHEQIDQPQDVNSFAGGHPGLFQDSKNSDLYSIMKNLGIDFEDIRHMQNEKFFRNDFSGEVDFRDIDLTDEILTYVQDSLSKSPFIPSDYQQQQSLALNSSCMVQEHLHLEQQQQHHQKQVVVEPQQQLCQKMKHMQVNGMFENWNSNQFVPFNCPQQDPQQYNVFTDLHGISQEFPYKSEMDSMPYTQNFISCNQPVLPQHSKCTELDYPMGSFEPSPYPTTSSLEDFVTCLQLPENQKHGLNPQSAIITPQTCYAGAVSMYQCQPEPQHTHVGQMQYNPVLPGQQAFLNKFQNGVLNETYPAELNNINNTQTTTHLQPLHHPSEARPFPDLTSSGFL
Peroxisome proliferator-activated receptor gamma (Homo sapiens), sequence (P37231 whole entry, looked up): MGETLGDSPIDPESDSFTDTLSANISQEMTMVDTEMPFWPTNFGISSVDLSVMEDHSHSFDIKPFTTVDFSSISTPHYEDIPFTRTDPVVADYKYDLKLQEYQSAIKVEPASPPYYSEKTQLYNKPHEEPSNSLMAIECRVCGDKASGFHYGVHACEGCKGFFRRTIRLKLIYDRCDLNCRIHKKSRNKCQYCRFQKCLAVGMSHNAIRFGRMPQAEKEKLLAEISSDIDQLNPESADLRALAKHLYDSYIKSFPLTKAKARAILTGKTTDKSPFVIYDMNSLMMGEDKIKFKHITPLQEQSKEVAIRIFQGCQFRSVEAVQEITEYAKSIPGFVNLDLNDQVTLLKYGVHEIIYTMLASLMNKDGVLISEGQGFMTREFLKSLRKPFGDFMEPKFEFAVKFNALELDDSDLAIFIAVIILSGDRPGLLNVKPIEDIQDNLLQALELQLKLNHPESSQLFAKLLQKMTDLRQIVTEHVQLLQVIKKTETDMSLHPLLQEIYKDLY

Consider `CCCC(=O)C(CC)Sc1ccoc1C` (stereo not drawn), for which the Potency entry in experiment [1], in experiment [6] and in experiment [8] was “inactive” throughout. Further, the call in [2], in [3], in experiment [4], in [5], in experiment [7] and in experiment [9] was inactive. The compound was called inactive in experiment [10].
`CCCCCCCCC1CO1` (stereo not drawn): the Potency entry in [1], in experiment [6] and in experiment [8] was “inactive” each time. In addition, the outcome in experiment [2], in experiment [3], in experiment [4], in experiment [5], in experiment [7] and in experiment [9] was inactive. In addition, the outcome in [10] was inactive.
For `CSC(=O)c1cccc2nnsc12`, the Potency result in experiment [1], in experiment [6] and in experiment [8] was “inactive” in each case. Also, the compound was called inactive in experiment [2], in [3], in [4], in experiment [5], in [7] and in experiment [9]. The call in [10] was inactive.
For `CCOC(=O)CC`, the Potency entry in experiment [1] and in experiment [6] was “inactive” throughout. In addition, the result in experiment [2], in experiment [3], in experiment [4], in [5], in [7] and in [9] was inactive.
Take `CC(=O)OC/C=C(/C)CCC=C(C)C`: the Potency result in [1], in [6] and in experiment [8] was “inactive” throughout. The result in experiment [2], in experiment [3], in experiment [4], in [5], in experiment [7] and in experiment [9] was inactive.
In the case of `CCC(C)c1nccnc1OC` (stereo not drawn), the Potency entry in [1], in experiment [6] and in experiment [8] was “inactive” in each case. In addition, the call in experiment [2], in experiment [3], in experiment [4], in experiment [5], in [7] and in [9] was inactive. Further, the result in [10] was inactive.
Regarding `CCCC(=O)CC`, the Potency result in experiment [1] and in [6] was “inactive” each time. Further, the outcome in experiment [2], in experiment [3], in [4], in [5] and in experiment [7] was inactive.
For `O=c1[nH]c(=O)c2cn[nH]c2[nH]1`, the Potency entry in experiment [1], in experiment [6] and in experiment [8] was “inactive” throughout. Further, the compound was classed as inactive in experiment [2], in experiment [3], in experiment [4], in [5], in experiment [7] and in [9]. Further, the compound was called inactive in experiment [10].
As to `COc1cc(C(=O)NC2CCCNC2)cc(OC)c1OC` (stereo not drawn), the Potency result in [1], in [6] and in experiment [8] was “inactive” in each case. The compound was called inactive in experiment [2], in [3], in experiment [4], in experiment [5], in [7] and in experiment [9]. Also, the outcome in experiment [10] was inactive.
For the compound `N=C(N)N1CCc2ccccc2C1`, the Potency entry in experiment [1] is “inactive”. Further, the result in experiment [2] and in [3] was inactive. For the same compound, the ratio activity, negative = inhibition in experiment [4] is -11.9% [at 5.95 µM]. Besides, the activity change, negative = cytotoxicity in experiment [5] was 0.134% [at 5.95 µM]; in [8], 14.1% [at 5.95 µM]; in experiment [10], 3.73% [at 5.95 µM]. Also, the activation in experiment [6] was -8.74% [at 8.36 µM]; in experiment [9], -0.5% [at 5.95 µM]. For the same compound, the viability change, negative = cytotoxic in [7] was -8.38% [at 8.36 µM].
Take `CC/C=C\CCOC(=O)c1ccccc1`: the Potency result in experiment [1] and in experiment [6] was “inactive” each time. For the same compound, the compound was classed as inactive in experiment [2], in experiment [3], in experiment [4], in experiment [5], in [7] and in experiment [9]. For the same compound, the compound was classed as inactive in [10].
Take `CC(C)(C)OC=O`: the Potency result in [1], in experiment [6] and in experiment [8] was “inactive” throughout. Moreover, the compound was called inactive in experiment [2], in experiment [3], in experiment [4], in experiment [5], in [7] and in experiment [9]. The compound was called inactive in [10].
In the case of `BrCCOc1ccccc1`, the Potency result in [1], in [6] and in experiment [8] was “inactive” in each case. The outcome in experiment [2], in experiment [3], in experiment [4], in experiment [5], in experiment [7] and in experiment [10] was inactive.
For `Nc1ccc(C(=O)NCC(=O)O)cc1`, the Potency entry in experiment [1], in [6] and in experiment [8] was “inactive” in each case. Also, the compound was classed as inactive in experiment [2], in experiment [3], in experiment [4], in experiment [5], in experiment [7] and in experiment [9]. The outcome in experiment [10] was inactive.
As to `CC(C)(C)c1ccc(N)cc1`, the Potency result in [1], in experiment [6] and in experiment [8] was “inactive” throughout. The outcome in [2], in experiment [3], in experiment [4], in experiment [5], in experiment [7] and in [9] was inactive. Moreover, the compound was classed as inactive in experiment [10].
Consider `C=CCn1cc[n+](C)c1`, for which the Potency result in experiment [1], in experiment [6] and in [8] was “inactive” in each case. For the same compound, the outcome in experiment [2], in experiment [3], in [4], in experiment [5], in experiment [7] and in experiment [9] was inactive. In addition, in experiment [10], the result was inactive.
Consider `Cc1ccc(N)nc1`, for which the Potency result in [1] and in experiment [6] was “inactive” in each case. For the same compound, the outcome in experiment [2], in experiment [3], in [4], in experiment [5], in [7] and in experiment [9] was inactive.
Consider `COC(=O)C(c1ccccc1Cl)N1CCc2sccc2C1` (stereo not drawn), for which the Potency entry in [1], in [6] and in [8] was “inactive” each time. Also, the outcome in experiment [2], in experiment [3], in experiment [4], in experiment [5], in experiment [7] and in experiment [9] was inactive. Further, the outcome in experiment [10] was inactive.
On to `CC(C)CC(=O)N[C@H](C(=O)N[C@H](C(=O)N[C@@H](CC(C)C)[C@@H](O)CC(=O)N[C@@H](C)C(=O)N[C@@H](CC(C)C)[C@@H](O)CC(=O)O)C(C)C)C(C)C` (Isovaleryl-VV[Sta]A[Sta]-OH), for which the Potency entry in [1], in [6] and in experiment [8] was “inactive” throughout. Further, the result in experiment [2], in [3], in [4], in experiment [5], in experiment [7] and in experiment [10] was inactive.
Turning to `O=S(=O)(O)CC(O)CCl` (stereo not drawn), the Potency entry in experiment [1], in experiment [6] and in experiment [8] was “inactive” throughout. Further, the compound was classed as inactive in experiment [2], in experiment [3], in experiment [4], in experiment [5], in [7] and in [9]. In experiment [10], the compound was classed as inactive.
For `CC(=O)SC[C@@H](C)C(=O)N1CCC[C@H]1C(=O)N[C@@H](Cc1ccccc1)C(=O)O`, the Potency entry in experiment [1], in experiment [6] and in experiment [8] was “inactive” in each case. The compound was called inactive in experiment [2], in [3], in experiment [4], in [5], in experiment [7] and in [9]. For the same compound, the call in experiment [10] was inactive.
`COC(=O)c1c(C)cc(O)c(C)c1O`: the Potency entry in experiment [1], in [6] and in [8] was “inactive” each time. Also, the outcome in experiment [2], in [3], in experiment [4], in [5], in experiment [7] and in [9] was inactive. Moreover, the call in experiment [10] was inactive.
Regarding `C/C(Cl)=C/CCl`, the Potency entry in [1] and in [8] was “inactive” each time. Moreover, the compound was called inactive in [2], in [3], in experiment [4], in [5], in [7] and in experiment [9]. Further, in experiment [6], the Potency was 31.2 µM (active).
Turning to `O=C1c2ccccc2C(=O)N1CO`, the Potency result in experiment [1], in experiment [6] and in experiment [8] was “inactive” each time. Moreover, the result in [2], in experiment [3], in experiment [4], in [5], in experiment [7] and in experiment [9] was inactive. The result in experiment [10] was inactive.
On to `CNC(C)=O`, for which the Potency result in experiment [1], in experiment [6] and in [8] was “inactive” throughout. Also, the compound was classed as inactive in [2], in [3], in experiment [4], in [5], in [7] and in experiment [9]. Moreover, the compound was called inactive in experiment [10].
On to `O=CN1CCCCC1`, for which the Potency entry in experiment [1], in experiment [6] and in [8] was “inactive” throughout. Moreover, the outcome in [2], in experiment [3], in [4], in experiment [5], in experiment [7] and in [9] was inactive. Further, the outcome in experiment [10] was inactive.
